PAX8 inh HTS: lowers PAX8-driven luciferase in RMG-I cells. RMG-I TPO-luciferase reporter, SteadyGlo, 24 h. inhibition, % at 12.6 µM. hit rate 1.2% among 360,000. AID 652154;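 active = mean replicate inhibition at least 60% with every replicate also reaching 60%; inconclusive = only one of the two criteria is met; inactive = mean below 60% and not all replicates reaching 60%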;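 note: luciferase light reporting Pax8 driven TPO promoter activity; plate controls were median of neutral control wells for no effect and mitoxantrone controls for full effect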
EBV LMP1 NFkB: inhibitors of Epstein-Barr LMP1-induced NF-kappaB reporter | LMP1-induced NF-kappaB luciferase reporter cells, luminescence | inhibition, % at 12.5 µM | hit rate 0.69% among 350,000 | AID 504558; in the data active = inhibition above about 41%; inconclusive = no clear call, values can overlap the other calls;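 note: 0% = neutral control wells and 100% = reference inhibitor control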
LGR2 antag: Drosophila LGR2 receptor signaling inhibition. HEK293 LGR2, CRE-luciferase, bursicon-stimulated, 4 h. inhibition, % at 9.99 µM. hit rate 0.35% among 380,000;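 active = drop in luminescence signal, shown as inhibition above about 50% in the replicate tests, limit read from the data, passing the limit was not always enough; inconclusive = probably only some replicates passing the limit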;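 note: agonist challenge used bursicon conditioned medium at about half maximal strength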
EWS-Fli block: inhibitors of EWS/Fli oncoprotein transcriptional activity. A673 NR0B1-luciferase reporter, viability-normalised. inhibition, % at 12.6 µM. hit rate 0.67% among 350,000. AID 651661;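 active = mean inhibition of at least 50% after viability correction, with every replicate also passing that limit; inconclusive = mean reaches 50% but only one of two replicates passes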;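 note: firefly luciferase signal divided by Alamar Blue viability fluorescence both relative to DMSO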
TRPM1 prom inh: reduces MITF-dependent TRPM1 promoter luciferase signal | SK-MEL-5 TRPM1 promoter luciferase, 24 h | inhibition, % at 12.5 µM | hit rate 0.83% among 330,000 | AID 488899;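 active = mean inhibition across replicates of 60% or more, whatever share of single replicates reaches that level; inconclusive = some that reach 60%, reason not given; inactive = mean inhibition across replicates below 60%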
Shn3 inh set2: Schnurri-3 reporter inhibition in Clone20 osteoblasts | inhibition, % at 12.5 µM | Clone20 osteoblast Shn3 3'UTR firefly luciferase, 24 h | hit rate 0.52% among 360,000;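 active = mean inhibition of at least 75% with every replicate also reaching 75%; inconclusive = mean inhibition at least 75% but some replicate below; inactive = mean inhibition below 75%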;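 note: 0% = median of neutral control wells and 100% = pilot-screen positive control compound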
An asterisk follows results filed as active; ? = inconclusive; / = no result shown; ! = not active in a repeat. Hits are enriched below; roughly 2.2% of the tested compounds scored in any of these assays.

SMILES	PAX8 inh HTS	EBV LMP1 NFkB	LGR2 antag	EWS-Fli block	TRPM1 prom inh	Shn3 inh set2
COc1cc(-c2noc(C)c2-c2ccc(N(C)C)nc2)cc(OC)c1OC	74.2*	11.7	-2.2	61.4*	?	6.6
CCOC(=O)c1c(C)[nH]c(C(=O)COC(=O)[C@H](C)N2C(=O)C3CCCCC3C2=O)c1C (some centres not stated)	-2.2	-3.0	6.6	-10.2	17.4	92.7*
CCCC(=O)N1CC2(CN(C(=O)C3CCC3)C2)c2c(n(C)c3cc(OC)ccc23)[C@@H]1CO	-3.1	/	-5.8	-3.2	/	/
C[C@@H]1CCCCO[C@@H](CN(C)S(=O)(=O)c2ccccc2)[C@@H](C)CN([C@@H](C)CO)C(=O)c2cc(NC(=O)CCCN(C)C)ccc2O1	-5.5	/	-9.2	37.6	/	/
COc1ccc(CN(C)C[C@H]2OCCCC[C@H](C)Oc3ccc(NC(=O)Nc4cccc5ccccc45)cc3C(=O)N([C@H](C)CO)C[C@H]2C)cc1	-1.1	/	-1.5	69.6*	/	/
CCCCNc1c(-c2cccc(-c3ccc(OC)cc3)c2)nc2cc(C)ccn12	3.3	8.8	91.5*	25.8	6.5	87.2*
C[C@H]1CN([C@@H](C)CO)C(=O)Cc2cc(NS(C)(=O)=O)ccc2O[C@H]1CN(C)CC1CCCCC1	4.8	/	3.9	-1.2	/	/
Cc1noc(C)c1NC(=O)N1C[C@H](O)COC[C@@H]2O[C@H](CC(=O)NCC3CCCCC3)CC[C@H]21	11.7	/	-2.2	-1.8	/	/
O=C(Nc1ccc(Cl)cc1)N1C[C@@H]2[C@H](c3ccccc31)[C@H](CO)N2C(=O)c1cccnc1	-32.0	/	-6.5	-25.6	/	/
C[C@@H]1CCCCO[C@H](CN(C)Cc2ccc(C(=O)O)cc2)[C@@H](C)CN([C@H](C)CO)C(=O)c2cc(NS(=O)(=O)c3ccc(F)cc3)ccc2O1	-3.7	/	23.8	-13.5	/	/
COc1cc(OC)cc(C(=O)c2c(C)c(C#N)c3ccccn23)c1	10.4	6.0	-1.2	58.3*	/	33.7
Cc1cc(SCC(=O)N/N=C/c2ccccc2C(=O)O)c(C)cc1Br	-6.0	-6.6	-9.4	4.8	-4.1	-2.1
COc1cc2c(cc1OC)C(C)N(C(=O)c1cc(C)on1)CC2 (configuration not stated)	41.5	16.9	-7.3	52.9*	30.4	6.9
CCN(CC)CCCNc1ccc(-c2nnc(-c3ccc(OCC(C)C)cc3)o2)cn1	41.6	0.4	10.9	61.0*	76.7*	25.2
Cc1ccc2c(c1)S/C(=C\c1cccc[n+]1C)N2CCO	21.5	1.7	0.0	3.0	9.0	-16.5
CC(C)NC(=O)N(C)C[C@@H]1Oc2cc(C#Cc3ccccn3)ccc2S(=O)(=O)N([C@H](C)CO)C[C@H]1C	/	/	1.5	-2.7	/	/
Cc1ccsc1-c1nc(CSCC(=O)N2CCN(c3ccccc3)CC2)c(C)o1	/	81.2*	5.4	-6.2	13.1	9.8
CCc1nc(N)nc(N)c1-c1ccc(Cl)c([N+](=O)[O-])c1	39.0	32.5	21.8	21.7	29.9	46.8
O=C(C#Cc1ccccc1)c1ccccc1	46.0	-3.1	33.3	70.4*	/	99.3*
C[C@@H]1CN([C@H](C)CO)C(=O)Cc2cc(NC(=O)Nc3ccc(F)cc3)ccc2O[C@@H]1CN(C)S(=O)(=O)c1cccs1	-7.8	/	1.2	1.8	/	/
COc1ccc2c(c1)-c1c(ssc1=S)C(C)(C)N2	/	44.7*	/	/	1.2	18.3
C[C@@H]1CN([C@H](C)CO)C(=O)c2cc(NC(=O)Nc3cccc4ccccc34)ccc2O[C@@H](C)CCCCO[C@H]1CN(C)Cc1ccncc1	/	/	-13.0	23.0	/	/
O=C1NC(Cc2ccc(O)cc2)c2nc3cc(F)ccc3c(=O)n2-c2cc3ccccc3cc21 (configuration not stated)	65.8*	-4.8	26.2	?	/	6.1
CCn1nnc2cc(C(=O)NCCc3ccccc3F)ccc21	4.2	?	53.7*	56.2*	-8.7	19.4
CN(C)C(=O)C[C@@H]1CC[C@H]2[C@@H](COc3ccc(NC(=O)C4CCOCC4)cc3C(=O)N2C)O1	-2.4	/	8.5	-6.1	/	/
CSc1nnc(NC(=O)c2nc(S(=O)(=O)Cc3cccc(C)c3)ncc2Cl)s1	30.8	?	-7.5	/	81.0*	96.0*
CCOC(=O)c1cnc(-n2nc(C)cc2C)nc1Nc1ccc(O)cc1	5.9	55.9*	4.2	38.3	71.2*	75.3
COc1ccc(-c2cn(-c3ccc(Br)cc3)c3[n+]2CCS3)cc1	64.9*	11.9	7.0	6.5	42.0	64.8
C[C@@H]1CN([C@H](C)CO)C(=O)Cc2cc(NS(=O)(=O)c3ccccc3)ccc2O[C@@H]1CN(C)S(=O)(=O)c1ccc(Cl)cc1	103.6*	/	-3.0	19.4	/	/
CCCNC(=O)C[C@H]1CC[C@H]2[C@@H](COc3ccc(NC(=O)c4ccccc4)cc3C(=O)N2C)O1	-1.1	/	-4.3	-1.0	/	/

Assay outcomes (PubChem)
